Assay results published in PubChem BioAssay AID1159580 (chemical genetic matrix, 2015).
Screen size: about 5,500 compounds; about 2,000 (36%) were called active. Roughly 18% stayed inconclusive and do not appear here. Rule as the data show it: active = normalized growth mostly below about 0.91 (no sharp cut-off); inconclusive = no clear call, values can overlap the other calls; inactive = mostly above about 0.92. The list shows a part of the results.

Experiment: chemical genetic growth profiling, strain panel (AID 1159580);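 also: tested at 20 µM; growth read once vehicle control cultures reached saturation at 30 °C; 1 = growth at the plate median or of vehicle wells; lower values mean less growth of the strain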
Conditions: S. cerevisiae deletion strains, growth OD
[1] = locus YDL101C, strain DUN1, stronger effect = lower value
[2] = locus YHR030C, strain SLT2, stronger effect = lower value
[3] = locus YAL013W, strain DEP1, stronger effect = lower value
[4] = locus YBR229C, strain ROT2, stronger effect = lower value
[5] = locus YCL061C, strain MRC1, stronger effect = lower value
[6] = locus YDR150W, strain NUM1, stronger effect = lower value
[7] = locus YEL061C, strain CIN8, stronger effect = lower value
[8] = locus YGR078C, strain PAC10, stronger effect = lower value
[9] = locus YHR087W, strain rtc3, stronger effect = lower value
[10] = locus YJR043C, strain POL32, stronger effect = lower value
[11] = locus YJR075W, strain HOC1, stronger effect = lower value
[12] = locus YKL190W, strain CNB1, stronger effect = lower value
[13] = locus YLR039C, strain RIC1, stronger effect = lower value
[14] = locus YLR058C, strain SHM2 (second series), stronger effect = lower value
[15] = locus YLR085C, strain ARP6, stronger effect = lower value
[16] = locus YLR262C, strain YPT6, stronger effect = lower value
[17] = locus YML094W, strain GIM5, stronger effect = lower value
[18] = locus YMR219W, strain ESC1, stronger effect = lower value
[19] = locus YMR263W, strain SAP30, stronger effect = lower value
[20] = locus YNL153C, strain GIM3, stronger effect = lower value
[21] = locus YNL298W, strain CLA4 (second series), stronger effect = lower value
[22] = locus YNL322C, strain KRE1, stronger effect = lower value
[23] = locus YNR030W, strain Alg12, stronger effect = lower value
[24] = locus YPL055C, strain LGE1, stronger effect = lower value
[25] = locus YPL241C, strain CIN2, stronger effect = lower value
[26] = locus YPR135W, strain CTF4, stronger effect = lower value

Measured: normalized growth

CC(C)(C)c1cc(C(=O)NNc2cccc(Cl)c2)n(Cc2ccccc2)n1
inactive: locus YAR019C, strain CDC15, stronger effect = lower value 0.98 | locus YBL105C, strain PKC1, stronger effect = lower value 0.978 | locus YBR135W, strain CKS1, stronger effect = lower value 0.983 | locus YBR136W, strain MEC1, stronger effect = lower value 0.973 | locus YBR160W, strain CDC28, stronger effect = lower value 0.975 | locus YDL017W, strain CDC7, stronger effect = lower value 0.987 | locus YDL028C, strain MPS1, stronger effect = lower value 0.975 | [1] 0.955 | locus YDL108W, strain KIN28, stronger effect = lower value 0.978 | locus YDL132W, strain cdc53, stronger effect = lower value 0.969 | locus YDL214C, strain PRR2, stronger effect = lower value 0.917 | locus YDR052C, strain DBF4, stronger effect = lower value 0.976 | locus YDR054C, strain cdc34, stronger effect = lower value 0.979 | locus YDR226W, strain ADK1, stronger effect = lower value 0.985 | locus YDR477W, strain SNF1, stronger effect = lower value 0.923 | locus YER123W, strain YCK3, stronger effect = lower value 0.832 | locus YER133W, strain GLC7, stronger effect = lower value 0.926 | locus YFL009W, strain cdc4, stronger effect = lower value 0.992 | locus YFL029C, strain CAK1, stronger effect = lower value 0.939 | locus YFR003C, strain YPI1, stronger effect = lower value 0.99 | locus YFR019W, strain FAB1, stronger effect = lower value 0.911 | locus YFR028C, strain CDC14, stronger effect = lower value 0.974 | locus YGR040W, strain KSS1, stronger effect = lower value 0.906 | locus YGR052W, strain FMP48, stronger effect = lower value 0.922 | locus YGR092W, strain DBF2, stronger effect = lower value 0.822 | [2] 0.862 | locus YHR079C, strain IRE1, stronger effect = lower value 0.927 | locus YHR082C, strain KSP1, stronger effect = lower value 0.962 | locus YHR205W, strain SCH9, stronger effect = lower value 0.894 | locus YIL147C, strain SLN1, stronger effect = lower value 0.981 | locus YJL095W, strain BCK1, stronger effect = lower value 0.825 | locus YJL128C, strain PBS2, stronger effect = lower value 0.956 | locus YJL157C, strain FAR1, stronger effect = lower value 0.892 | locus YJR016C, strain ILV3, stronger effect = lower value 0.985 | locus YJR066W, strain TOR1 (second series), stronger effect = lower value 0.884 | locus YJR066W, strain TOR1, stronger effect = lower value 0.935 | locus YKL048C, strain ELM1, stronger effect = lower value 0.889 | locus YKL067W, strain YNK1, stronger effect = lower value 0.935 | locus YKL101W, strain HSL1, stronger effect = lower value 0.917 | locus YKL193C, strain SDS22, stronger effect = lower value 0.96 | locus YKL203C, strain TOR2, stronger effect = lower value 1.01 | locus YLR133W, strain CKI1, stronger effect = lower value 0.882 | locus YLR403W, strain SFP1, stronger effect = lower value 0.913 | locus YML070W, strain DAK1, stronger effect = lower value 0.887 | locus YMR001C, strain CDC5, stronger effect = lower value 0.975 | locus YMR205C, strain PFK2 (second series), stronger effect = lower value 0.923 | locus YMR277W, strain FCP1, stronger effect = lower value 0.988 | locus YNL006W, strain LST8, stronger effect = lower value 0.986 | locus YNL020C, strain ARK1, stronger effect = lower value 0.887 | locus YNL161W, strain CBK1, stronger effect = lower value 0.978 | locus YNL183C, strain NPR1, stronger effect = lower value 0.965 | locus YNL207W, strain RIO2, stronger effect = lower value 0.974 | locus YNL222W, strain SSU72, stronger effect = lower value 0.982 | locus YNL307C, strain MCK1 (second series), stronger effect = lower value 0.816 | locus YOL078W, strain AVO1, stronger effect = lower value 0.96 | locus YOL136C, strain PFK27, stronger effect = lower value 0.86 | locus YOR061W, strain CKA2, stronger effect = lower value 0.847 | locus YOR119C, strain RIO1, stronger effect = lower value 0.978 | locus YOR231W, strain MKK1, stronger effect = lower value 0.869 | locus YOR329C, strain SCD5, stronger effect = lower value 0.978 | locus YPL031C, strain PHO85, stronger effect = lower value 0.94 | locus YPL153C, strain RAD53, stronger effect = lower value 0.925 | locus YPL204W, strain HRR25, stronger effect = lower value 0.889 | locus YPL209C, strain IPL1, stronger effect = lower value 0.972 | locus YPL256C, strain CLN2, stronger effect = lower value 0.863 | locus YPR025C, strain CCL1, stronger effect = lower value 0.981 | locus YPR106W, strain ISR1, stronger effect = lower value 0.969 | locus YPR111W, strain DBF20, stronger effect = lower value 0.978 | strain NNK1, stronger effect = lower value 0.961 | strain TSCII, stronger effect = lower value 0.966
active: locus YLR113W, strain HOG1, stronger effect = lower value 0.787

Cc1cccc(Cn2nc(C(C)(C)C)cc2C(=O)O)c1
inactive: [3] 0.96 | [4] 0.96 | [5] 1 | [1] 0.978 | [6] 0.98 | [7] 0.998 | [8] 0.97 | [2] 1.03 | [9] 0.949 | locus YJL187C, strain SWE1, stronger effect = lower value 0.973 | [10] 0.971 | [11] 0.963 | [12] 0.982 | [13] 0.882 | [14] 0.969 | [15] 1.02 | [16] 0.905 | [17] 1 | [18] 0.946 | [19] 0.998 | [20] 0.985 | [21] 0.997 | [22] 0.946 | [23] 1 | [24] 0.978 | [25] 1.01 | [26] 0.986

CC(C)(C)c1cc(C(=O)NNC(=O)c2cc(C(F)(F)F)cc(C(F)(F)F)c2)n(Cc2ccc(F)cc2)n1
inactive: [3] 0.979 | [4] 1.03 | [5] 1.04 | [1] 0.964 | [6] 1.01 | [7] 0.979 | [8] 1.01 | [2] 1 | [9] 0.994 | [10] 0.997 | [11] 1.08 | [13] 1.02 | [14] 1.04 | [15] 0.999 | [16] 1.02 | [17] 0.987 | [18] 1 | [19] 1.02 | [20] 1 | [21] 0.984 | [22] 0.99 | [23] 0.997 | [24] 0.976 | [25] 1.01 | [26] 0.927

CCN1CCCC1CNC(=O)c1cc(S(N)(=O)=O)ccc1OC (centres undefined)
inactive: [3] 0.972 | locus YAL040C, strain CLN3, stronger effect = lower value 0.955 | locus YCL061C, strain MRC1 (second series), stronger effect = lower value 0.984 | locus YDR363W, strain ESC2, stronger effect = lower value 0.962 | locus YER002W, strain NOP16, stronger effect = lower value 0.969 | [11] 0.973 | [19] 0.98 | locus YMR307W, strain GAS1, stronger effect = lower value 1.02 | [20] 1.02 | locus YNL175C, strain NOP13, stronger effect = lower value 0.978 | locus YNL197C, strain WHI3, stronger effect = lower value 0.977 | locus YNL224C, strain SQS1, stronger effect = lower value 0.992 | [22] 0.974 | locus YOR083W, strain WHI5 (second series), stronger effect = lower value 0.963 | [24] 0.993

CC(=O)Nc1ccc(S(=O)(=O)Nc2c(C)n(C)n(-c3ccccc3)c2=O)cc1
inactive: [3] 0.999 | [4] 0.947 | [5] 1.02 | [1] 1.04 | [6] 1.04 | [7] 0.995 | [8] 1.02 | [2] 1.11 | [9] 0.974 | [10] 1.02 | [11] 0.996 | [12] 1.01 | [13] 1.02 | [14] 0.995 | [15] 0.999 | [16] 1 | [17] 1.01 | [18] 1.01 | [19] 1.01 | [20] 1.06 | [21] 1 | [22] 1.01 | [23] 1 | [24] 0.974 | [25] 0.987 | [26] 1.07
